From PubChem
NFkB transloc pot – enhances IL-1B driven NFkB nuclear translocation; AID 819; HUVEC IL-1B NFkB p65 nuclear translocation imaging; actives 0.3% (n = 94,000); activation, % at 2 µM;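 active = activation above 40%, about the mean plus 3 SD, also judged a hit on visual image review; inconclusive = activation above 40% but not a hit on visual review; inactive = activation not above 40% and no visual hit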;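 note: percent activation is computed from the nuclear over cytoplasmic p65 intensity ratio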
VCAM1 TNFa inh – reduces TNF alpha induced VCAM1 expression in HUVEC; HUVEC TNFa-induced VCAM-1 immunofluorescence, high-content imaging; inhibition, % at 2 µM; actives 0.48% (n = 95,000);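 active = inhibition above the batch mean plus 3 SD, with images confirmed as a hit by eye, cut at about 37% in these data; inconclusive = inhibition above that limit but hit not confirmed in images; inactive = inhibition not above that limit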;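 note: 0% = TNF-stimulated DMSO wells and 100% = unstimulated control wells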
IL1B NFkB inh – blocks IL-1B driven NFkB nuclear translocation in HUVEC cells; inhibition, % at 2 µM; actives 0.43% (n = 94,000); HUVEC IL-1B NFkB p65 nuclear translocation imaging;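 active = inhibition above about 30% together with a positive call from visual inspection of the well image, limit read from the data; inconclusive = inhibition above a set limit but visual check negative; inactive = inhibition not above a set limit, visual check negative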;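 note: nuclear over cytoplasmic p65 intensity ratio measured by imaging; 0% = IL-1B stimulated DMSO wells and 100% = unstimulated DMSO wells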
HUVEC tox TNFa – toxic to HUVEC cells under TNF alpha stimulation; actives 0.17% (n = 93,000); cell count reduction, % at 2 µM; HUVEC TNFalpha-stimulated, Hoechst cell count, imaging;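 active = cell count reduction exceeding the screen mean by over 5 SD, scaled to untreated wells per plate, cut at about 78% in these data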;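 note: cells counted after 24 h of TNF alpha exposure following the 1 h pretreatment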
IL1B cytotox – toxic to HUVEC cells under IL-1B stimulation; HUVEC cell count loss, Hoechst imaging, IL-1B stimulated; cell count reduction, % at 2 µM; actives 0.41% (n = 94,000); AID 845;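 active = cell count reduction more than 3 SD above the screen-wide mean, cut at about 70% in these data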;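 note: normalized per plate to untreated control cells as the no-loss baseline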
* marks the source's active call; other numbers are inactive results; ? = inconclusive; . = not tested or not shown. This is a sample that favours compounds with a hit; in the whole collection about 1.5% have one here.

SMILES	NFkB transloc pot	VCAM1 TNFa inh	IL1B NFkB inh	HUVEC tox TNFa	IL1B cytotox
COc1cc(OC)cc(C(=O)NCC(=O)N2CCC(C)CC2)c1	-15	.	15	.	-1
O=C(c1ccc(F)cc1)N1CCCCC(Sc2nnc3ccccn23)C1=O (stereo not drawn)	-30	12	30*	34	-12
CCOc1cc(NC(=O)c2ccco2)c(OCC)cc1NC(=O)Cc1cccc(OC)c1	-3	15	3	17	7
CCOC(=O)c1[nH]c(C)c(C(=O)OCC)c1C	-5	-9	5	2	41
COc1ccc(NC(=S)NC(NC(=O)c2ccc(Cl)cc2Cl)C(Cl)(Cl)Cl)c([N+](=O)[O-])c1 (stereo not drawn)	-5	13	5	14	-5
O=C(CSc1nnc(-c2ccccc2)n1Cc1ccco1)NCc1ccc2c(c1)OCO2	59*	15	-59	-6	8
CCN(CC)S(=O)(=O)c1cccc(C(=O)OCC(=O)Nc2ccccc2OC(F)F)c1	-43	-8	43*	-32	-62
Cc1ccc(S(=O)(=O)Oc2ccccc2/C=N/NC(=O)c2c(Cl)cnn2C)cc1	-5	-3	5	3	21
CCOC(=O)c1cc(-c2ccc(OC)cc2F)nc2c1c(C)nn2CCC#N	-5	-34	5	8	6
CC1Cc2ccccc2N1C(=O)CSc1nc(-c2ccco2)cc(C(F)(F)F)n1 (stereo not drawn)	30	-12	-30	-29	3
COc1ccc(/C=C/C(=O)c2ccccc2)cc1COc1ccc(F)cc1	15	8	-15	-5	-28
C=CCn1c(Br)nc2c1c(=O)n(C)c(=O)n2C	49*	-18	-49	-22	21
COc1ccc(NS(=O)(=O)c2ccc(OCC(=O)N3CCOCC3)cc2)cc1	-31	8	31*	-19	-29
COC(=O)c1cc(OC)c(OC)cc1NC(=O)c1cccnc1	0	-7	0	-17	-12
COc1ccc(Br)cc1C(=O)Nc1cccc(C)c1	22	0	-22	-14	-32
CCOC(=O)N1CCC(NC(=O)C2CCN(C(=O)N3CC(C)Oc4ccc(C)cc43)CC2)CC1 (stereo not drawn)	-50	-14	50*	2	20
COc1ccccc1NC(=O)Cc1noc(CSc2nnc(N)s2)n1	-6	6	6	0	-23
CCC1(C)Cc2c(sc3nnn(CC(=O)Nc4ccccc4C)c(=O)c23)CO1 (stereo not drawn)	0	11	0	-9	-73
O=C(Nc1ccc2snnc2c1)N1CCN(c2ccccc2)CC1	24	10	-24	-20	-3
CCCOc1ccc(OCCSc2ncccn2)cc1	44*	15	-44	-6	-34
CC(C)(C)NC(=O)c1nc2ccccc2s1	.	-9	.	-5	.
CC(C)(Oc1ccc(Cl)cc1)C(=O)Nc1ccc2oc(-c3ccncc3)nc2c1	11	3	-11	-14	-21
Cc1ccc(SCc2[nH]nc3c2C(c2cccnc2)C(C#N)=C(N)O3)cc1 (stereo not drawn)	4	1	-4	-18	-22
COc1cc2[nH]c(=O)n(CCC(=O)N3CCN(c4cc(Cl)ccc4C)CC3)c(=O)c2cc1OC	-2	-3	2	1	83*
[O-][n+]1c2c(c3c4non(O)c4ccc31)CCCC2	-23	-2	23	-2	88*
SMILES	NFkB transloc pot	VCAM1 TNFa inh	IL1B NFkB inh	HUVEC tox TNFa	IL1B cytotox
O=C1c2cccc3c([N+](=O)[O-])ccc(c23)C(=O)N1c1nccs1	-10	76*	10	29	35
CCOC(=O)N1CCC(NC(=O)C2CCN(C(=O)N3CC(C)Oc4ccccc43)CC2)CC1 (stereo not drawn)	9	2	-9	-27	-7
O=S(=O)(c1ccc(Cl)cc1)c1snnc1-c1ccccc1	-9	50*	9	10	16
O=C(NCc1cn2ccccc2n1)c1ccc(Br)o1	-32	2	32*	0	35
COc1cc(S(=O)(=O)NCC2COCCO2)ccc1-n1cnnn1 (stereo not drawn)	-13	-3	13	6	2
Cc1nc(=O)cc(-c2ccccc2)n1-c1ccccc1	5	-2	-5	-7	-5
C#CCOc1ccc(Br)cc1/C=N/O	-47	4	46*	-25	-4
CC(C)OC(=O)CC(=O)CSc1nc2c(cc1C#N)CCC2	3	-18	-3	-11	-12
O=C(N/N=C/c1ccncc1)c1ccccc1	-1	62*	1	56	2
O=C(c1ccccc1)N1CCN(C(=O)c2cc3ccccc3o2)CC1	16	22	-16	-4	-2
Cc1cc(C)n(-c2nc3ccccc3nc2N2CCCCCC2)n1	-1	-5	1	-15	-2
Cc1noc(C)c1CSc1nc2sc(C)c(C)c2c(=O)n1-c1ccccc1	-5	-6	5	10	-2
O=c1ccc(Oc2nc(N3CCOCC3)nc(N3CCOCC3)n2)nn1-c1ccccc1	-13	99*	13	90*	-12
COn1c(SCC(=O)N(C)C)nc2ccccc2c1=O	-3	4	3	-24	9
CCOc1ccc(-c2nnc3sc(COc4ccc(Cl)cc4)nn23)cc1	18	6	-18	-15	-68
COC(=O)c1[nH]c2ccc(Cl)cc2c1NC(=O)CN1CCc2cc(OC)c(OC)cc2C1	-4	5	4	-45	-14
CCOc1cc(NC(=O)c2ccco2)c(OCC)cc1NC(=O)CCC(=O)NCc1cccnc1	0	?	0	100*	6
COc1ccc(CC(=O)Nc2ccc(-c3nnc(-c4ccccc4)o3)cc2)cc1OC	-91	-8	91*	-12	-14
CCOC(=O)c1[nH]c2ccccc2c1NC(=O)c1ccc2c(c1)OCO2	3	1	-3	7	3
CN(c1ccc(C(=O)Nc2ccccc2C(=O)N2CCCC2)cc1)S(C)(=O)=O	0	-22	0	.	82*
C#CCOc1ccc(Cl)cc1/C=N/O	16	0	-16	-4	12
CC(C)COc1ccc(/C(O)=C2/C(=O)C(=O)N(CCN(C)C)C2c2ccncc2)cc1 (stereo not drawn)	2	14	-2	-1	-1
COc1ccc(C2=Nn3c(nnc3-c3ccccc3OC)SC2)cc1OC	-29	48*	29	55	-90
Cc1nc2sc(C(c3ccc(Cl)cc3)N3CC(C)OC(C)C3)c(O)n2n1 (stereo not drawn)	-4	36*	4	37	13
O=C1CC(c2ccccc2F)c2cc3c(cc2N1)CCC3 (stereo not drawn)	5	6	-5	17	18
Cc1cccc(N(C)S(=O)(=O)c2ccc3[nH]c(=O)c(=O)[nH]c3c2)c1	-9	-7	9	-16	73*
Cc1nn2c(N3CCN(C4CCCC4)CC3)cc(C(C)(C)C)nc2c1-c1ccccc1	6	-2	-6	-1	82*
Cc1noc(C)c1CSc1nc2ccccc2c(=O)n1-c1ccc(Cl)cc1	-1	-18	1	-10	89*
